Hit rate of the full screen: of about 370,000 compounds, about 2,100 (0.57%) were called active.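 How the source made its calls: active means inhibition above mean plus 3 SD of compounds lying within the high and low control bounds (cut at about 19% in these data); inactive means the rest.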 Only a selection was taken, and actives are over-represented in it overall.
The compounds below were run against Group 3 secretory phospholipase A2 (Homo sapiens) (UniProt Q9NZ20) (assay: HGIII-sPLA2 enzyme inhibition – biochemical, QFRET, BODIPY PC-A2 liposome substrate, primary screen (AID 743126;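 further: 0% = median of test compound wells and 100% = no enzyme DMSO wells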)). Conditions: QFRET BODIPY PC-A2 liposome hydrolysis, fluorescence; at 12.2 µM; stronger effect = higher value.
Group 3 secretory phospholipase A2 (Homo sapiens), sequence (Q9NZ20 whole entry, looked up): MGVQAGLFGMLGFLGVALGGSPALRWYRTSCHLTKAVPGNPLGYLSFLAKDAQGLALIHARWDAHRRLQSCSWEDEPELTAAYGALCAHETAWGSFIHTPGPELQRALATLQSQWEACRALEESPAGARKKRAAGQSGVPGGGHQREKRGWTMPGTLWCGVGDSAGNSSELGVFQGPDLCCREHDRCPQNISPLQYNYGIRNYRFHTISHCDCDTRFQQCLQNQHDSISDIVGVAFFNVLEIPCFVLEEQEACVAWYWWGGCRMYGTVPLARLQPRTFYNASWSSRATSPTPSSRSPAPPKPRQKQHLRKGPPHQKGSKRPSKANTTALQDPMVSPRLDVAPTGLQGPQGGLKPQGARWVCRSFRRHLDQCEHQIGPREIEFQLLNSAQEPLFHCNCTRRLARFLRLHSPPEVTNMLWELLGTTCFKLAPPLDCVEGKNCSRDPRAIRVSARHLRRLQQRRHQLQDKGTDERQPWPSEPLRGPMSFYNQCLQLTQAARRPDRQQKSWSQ

inhibition, inactive:
CCCCNC(=O)C[C@@H]1C(=O)N(CCc2ccc(Cl)cc2)C2=CCCC[C@]21C(=O)OCC -11%
CC(Oc1ccc(Cl)cc1)C(=O)Nc1ncccn1 (centres undefined) 1.61%
CN(CC(=O)Nc1ccccc1[N+](=O)[O-])Cc1ccc(Br)cc1 -9.41%
COc1ccc(C(=O)NNc2cc(C)nc(NNC(=O)c3ccc(OC)cc3)n2)cc1 -3.83%
CC(C)(C)C(=O)c1c(N)[nH]c(C(=O)c2ccccc2)c1-c1ccc(F)cc1 5.32%
Cc1ccc(OCc2nnc(SC/C=C/c3ccccc3)n2Cc2ccco2)cc1 -14.9%
CCOC(=O)C(=Cc1ccccc1)C(=O)c1ccccc1 8.51%
COc1cc(C(=O)NCC(=O)NCCSc2ccc(Br)cc2)cc(OC)c1OC -0.46%
O=C(Nc1ccccc1)N1CCN(Cc2nc3ccccc3c(=O)[nH]2)CC1 7.43%
CC1Oc2ccccc2N(Cc2cccnc2)C1=O (centres undefined) 7.65%
C=CCn1c(SCc2ccccc2)nc2c1c(=O)[nH]c(=O)n2C -4.25%
O=C(NNc1nc(N2CCCC2)nc(N2CCCC2)n1)c1ccccc1 -2.93%
O=C(NCCCc1ccccc1)[C@H](Cc1ccccc1)NC1(C(=O)NCCc2c[nH]c3ccccc23)CCC1 -86.7%
COc1ccc(Cl)cc1C(=O)NNC(=O)c1nc2nc(C)cc(C)n2n1 5.45%
COc1ccc2c(C(C)c3ccc(N)cc3)cn(C)c2c1 (centres undefined) 9.83%
CCCCCCCCNS(=O)(=O)/C=C/c1cc(C)ccc1CNC(=O)OC(C)(C)C -4.97%
N#Cc1ccc(OC[C@@H](O)CN2CCC(C(O)(c3ccccc3)c3ccccc3)CC2)c(F)c1 -15.8%
COc1ccc(-n2c(SCC(=O)NC3CCCC3)nnc2-c2ccncc2)cc1 12.7%
C=CC[n+]1c(-c2ccc(C)cc2)csc1NNC(=O)Nc1ccccc1 2.33%
Cc1cccc(NC(=S)NCCc2ccc(F)cc2)c1C 8.1%
CCOC(=O)C1(Cc2cccc(OC)c2)CCCN(S(=O)(=O)c2cccnc2)C1 (centres undefined) 1.51%
CCCCOC(=O)CCCc1ccc([N+](=O)[O-])cc1[N+](=O)[O-] 1.12%
COC(=O)C[C@H]1CC[C@H]2[C@H](COc3ccc(NC(=O)C4CC4)cc3C(=O)N2C)O1 -1.19%
CCC(c1nnc(SCC(=O)NNC(=O)c2ccccc2)n1Cc1ccccc1)N(C)C (centres undefined) -0.56%
COC(=O)CC1CCc2cc(C)cc(C(CC(C)C)NC(=O)[C@H](CC(C)C)NC(=O)OCc3ccccc3)c2O1 (some centres undefined) -3.39%
C=CCN1C(=O)[C@@H](CC(=O)NCC2CCCCC2)[C@]2(C(=O)OC)CCCCC=C12 -6.71%
CCN(CC)C(=O)CC[C@@H]1CC[C@]2(CCCN(S(=O)(=O)C3CCCCC3)C2)O1 11.9%
Cc1nc(NC(=O)c2ccc3c(c2)OCCO3)ccc1Br 4.96%
COc1ccc(-n2c(SCC(=O)Nc3ccc4c(c3)OCCO4)nnc2-c2ccc(Cl)cc2)cc1 0.31%
CCCCn1c(N)c(N(CCOC)C(=O)CSCC(=O)Nc2cccc(C)c2)c(=O)[nH]c1=O 0.3%
COc1ccc(S[C@]2(C(=O)N(C)C)CC(=O)N(c3ccc(OC)cc3)[C@@H]2c2ccc(OC)cc2)cc1 -13.3%
Cc1cccc(N2CCN(C(=O)c3ccccc3NC(=O)C3CCCCC3C(=O)O)CC2)c1 (centres undefined) 7.57%
CCOCC(=O)NCc1ccc2c(c1)cc(C)n2C 12.3%
CN(C)[C@H]1CCN(c2cccc3c2S(=O)(=O)N2CC[C@H](C2)O3)C1 -0.04%
COC(=O)[C@]12C[C@H](CC(=O)NCC34CC5CC(CC(C5)C3)C4)C(=O)N(Cc3ccc(Cl)cc3Cl)C1=C[C@H](COCc1ccccc1)O[C@@H]2C -6.39%
COC(=O)[C@]12C[C@H](CC(=O)NCCCN3CCCC3=O)C(=O)N(CCc3ccc(OC)c(OC)c3)C1=C[C@H](COCc1ccccc1)O[C@@H]2C 11.1%
CCCCn1c(=S)[nH]c2ncccc2c1=O 2.69%
Nn1c(SCC(=O)Nc2ccc(S(N)(=O)=O)cc2)nnc1-c1n[nH]c2c1CCC2 9.17%
O=C(NCCc1c[nH]c2ccccc12)OCc1cn(-c2c(F)cccc2F)nn1 -62.2%
O=C(Nc1cc(Cl)cc(Cl)c1)OCCN1CCCC12CCC(c1ccccc1)CC2 (centres undefined) -8.41%
C/C(Cc1ccccc1)=N\NC(=O)CNC(=O)c1ccc2c(c1)OCCO2 -4.8%
CC(C)(C)OC(=O)NCCc1ccccc1/C=C/S(=O)(=O)NCc1ccc(F)cc1 -1.5%
CCOC(=O)C(CC)Sc1ncnc2c1nnn2-c1ccc(F)cc1 (centres undefined) -1.68%
O=C(CN1CCC(NC(=O)NCc2ccccc2)CC1)Nc1ccc2c(c1)OCCO2 4.02%
CCOC(=O)C1(Cc2cccc(OC)c2)CCN(C(C)COC)CC1 (centres undefined) -1.08%
C=CCN1C(C(=O)OC)CN(Cc2cn(Cc3ccccc3)nn2)CCS1(=O)=O (centres undefined) 1.48%
CCOC(=O)N1CCN(C(=O)C[C@@H]2C(=O)N(CCc3ccc(Cl)cc3)C3=CCCC[C@]32C(=O)OCC)CC1 -8.77%
CCCCn1c(N)c(N(CCOC)C(=O)c2sc3ccccc3c2Cl)c(=O)[nH]c1=O 5.32%
COc1ccc(C(=O)CSc2nnc(-c3cnccn3)n2-c2ccc(C)cc2)cc1 -19.7%
CCOC(=O)NN1C(=O)c2ccccc2NC1c1cccc(O)c1 (centres undefined) -3.61%
Fc1ccccc1Cc1ccc(Cl)nn1 9.12%
CC(=O)c1cc(C#N)c(N2CC(C)OC(C)C2)nc1C (centres undefined) 10.2%
O=C(Nc1nc2ccc(Cl)cc2s1)c1cc(-c2ccc(Cl)cc2)nc2ccccc12 13.3%
COc1ccc(-n2c(SCC(=O)Nc3ccc4cn[nH]c4c3)nnc2-c2cccnc2)cc1 3.42%
CC(=O)c1cc(-c2ccc3ccccc3c2)c(=O)n2c1CCC2 -7.07%
O=C(NNC(=O)C1CCN(c2ncccn2)CC1)c1ccccc1 -1.66%
COc1ccc(C#CCNCc2ccc(OC)cc2OC)cc1 12.6%
Nc1ccc2[nH]c(=S)sc2c1 1.91%
Cc1ccc2c(c1)N(CC(=O)N1CCCc3ccccc31)C(=O)C(C)O2 (centres undefined) 0.55%
Cc1ccccc1NC(=O)C1CCN(C(=O)NC2CCCCC2)CC1 -4.04%
O=C(NCCOc1ccccc1)c1ccccc1F 8.32%
CN(C(=O)CSc1nnc(Nc2ccccc2)s1)C1CCS(=O)(=O)C1 (centres undefined) -0.8%
CSc1ccc(C=Nn2c(-c3ccc(F)cc3)n[nH]c2=S)cc1 6.63%
Cc1c[nH]c2cccc(-c3ccc(Cl)cc3)c12 -16.5%
C=CCN1C(=O)[C@@H](CC(=O)N2CCN(C(=O)c3ccco3)CC2)[C@]2(C(=O)OC)CCCCC=C12 13.7%
Cc1ccc(Cn2cc(COC(=O)N(C)Cc3ccccc3)nn2)cc1 -5.61%
Cc1ccc(-c2nnc(SCC(=O)Nc3ccc(Oc4ccccc4)cc3)n2Cc2ccco2)cc1 -6.88%
O=C(Nc1ccc(Br)cc1)OCCN1C(=O)CCC12CCC(c1ccccc1)CC2 (centres undefined) -1.44%
Cc1nc2ccc(C(=O)N3CCN(C(=O)C(C)(C)C)CC3)cc2n1C1CCCC1 3.1%
Cc1ccc(CN2CCCCC(NC(=O)C3CCCCC3)C2=O)cc1 (centres undefined) 2.08%
C=CCN1C(=O)[C@H](CC(=O)N2CCN(C(=O)OCC)CC2)[C@@]2(C(=O)OCC)CCCC=C12 -3.08%
COc1ccc(CSc2nnc(SCC(=O)Nc3ccccc3C(F)(F)F)s2)cc1 -11.2%
O=C(c1ccc2c(c1)C(=O)N(Cc1ccncc1)C2=O)N1CCN(S(=O)(=O)c2ccc(OC(F)(F)F)cc2)CC1 0.57%

inhibition, active:
COCCn1c(SCC(=O)Nc2cc(OC)ccc2OC)nc2c(c1=O)SC(C)C2 (centres undefined) 20.3%
CC(C)CC(=O)NC(=S)NNC(=O)c1cccc([N+](=O)[O-])c1 24.2%
NS(=O)(=O)c1ccc(CCNC(=O)NC2CCCCC2)cc1 20.7%
Cc1c(Cl)cccc1NC(=S)NCc1ccc2c(c1)OCO2 19.5%
CC(Oc1ccc2ccccc2c1)C(=O)NNC(=S)NC(=O)c1ccco1 (centres undefined) 20%
c1ccc(C2=Nc3cccc4cccc(c34)N2)cc1 38.6%
COC(=O)C(C)n1cnc2c(nnn2-c2ccc(F)cc2)c1=O (centres undefined) 21.6%
Cc1cccc(NC(=S)NCCN(C2CCCCC2)C2CCCC2)c1 23.8%
Cc1cc(-n2nc(C)cc2C)n2ncc(-c3ccccc3)c2n1 21.3%
Cc1c(C(=O)N/N=C/c2ccccc2)[nH]c2c([N+](=O)[O-])cccc12 21.8%
CC(=O)Oc1ccc2c(c1)C(=O)c1ccccc1C2=O 20.7%
CCN(CC(=O)NC1CCS(=O)(=O)C1)S(=O)(=O)c1ccccc1 (centres undefined) 22.4%
CCc1cc(-c2n[nH]c(=S)n2CC(C)C)cs1 19.6%
Cc1cccc(N2CCN(c3ccc(NC(=O)/C=C\C(=O)O)cc3)CC2)c1 20.7%
NC[C@H](Cc1ccccc1)NCCc1cc(C(F)(F)F)cc(C(F)(F)F)c1 21.8%
COc1ccnc(NC(=S)N2CCN(c3ncc(C(F)(F)F)cc3Cl)CC2)c1 23.3%
